Results: PubChem BioAssay AID1851 (National Center for Advancing Translational Sciences (NCATS), 2009)
The campaign covered roughly 16,000 compounds. About 5,700 (36%) were called active. Roughly 24% stayed inconclusive and do not appear here. This is one part of the list. Unmarked numbers belong to inactive results. The call rests on the fitted dose curve; in most records, active means well fitted curve in the direction sought with a large enough effect; inconclusive means small, poorly fitted or top-dose-only effect, or effect the other way; inactive means no such curve, though single readings can be large or run the other way.

Molecular target: Cytochrome P450 1A2 (Homo sapiens) (UniProt P05177)
Sequence (P05177 whole entry, looked up): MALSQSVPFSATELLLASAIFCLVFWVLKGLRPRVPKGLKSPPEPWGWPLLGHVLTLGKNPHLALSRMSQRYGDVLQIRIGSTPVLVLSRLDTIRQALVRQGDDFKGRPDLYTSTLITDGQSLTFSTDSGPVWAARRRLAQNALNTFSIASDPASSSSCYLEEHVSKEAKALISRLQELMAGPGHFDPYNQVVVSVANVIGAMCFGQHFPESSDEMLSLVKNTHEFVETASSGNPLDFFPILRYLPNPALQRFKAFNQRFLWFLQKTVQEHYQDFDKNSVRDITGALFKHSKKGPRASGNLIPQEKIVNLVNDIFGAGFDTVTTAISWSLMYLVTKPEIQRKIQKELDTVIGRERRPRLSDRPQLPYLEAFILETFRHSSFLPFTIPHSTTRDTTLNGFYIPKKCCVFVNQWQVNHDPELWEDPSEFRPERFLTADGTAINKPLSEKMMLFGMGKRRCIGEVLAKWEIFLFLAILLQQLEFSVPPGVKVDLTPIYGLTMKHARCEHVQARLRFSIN
Assay: Cytochrome panel assay with activity outcomes
Details: recombinant CYP, pro-luciferin dealkylation, luminescence, p450-cyp1a2; series mostly up to 57.1 µM; activity, negative = inhibition: at the top concentration
On the % scale 0 is the no-effect control and ±100 the full control effect.

Row | SMILES | activity, negative = inhibition | AC50
1 | FC(F)(F)c1nc(SCc2ccc(Cl)cc2)n[nH]1 | -18.8% [at 2.29 µM] | 
2 | N#Cc1ccc(CN2CCC3(CC2)CCN(C(=O)c2csnn2)CC3)cc1 | 12.3% | 
3 | O=C1CC(=O)C(n2cncn2)C(c2cccc(Cl)c2)C1 (stereo unspecified) | 6.34% | 
4 | Fc1ccc(Cn2c(SCc3ccc(F)c(C(F)(F)F)c3)nnc2C(F)(F)F)cc1 | -29.4% | 
5 | COCCNc1ncnc2ccc(-c3ccc(N(C)C)cc3)cc12 |  | 0.251 µM (active)
6 | Oc1ccc(Cn2c(-c3ccc(O)cc3)nc3ccccc32)cc1 | -5.47% [at 11.4 µM] | 
7 | CCNC(=O)CSc1nnc(C2CC2)n1-c1ccccc1 | 1% | 
8 | O=C(O)Cc1ccc(O)c(O)c1 | -11.2% | 
9 | CNc1ncnc2ccc(-c3ccccc3CN(C)C)cc12 |  | 3.16 µM (active)
10 | O=c1nc(N2CCOCC2)ccn1-c1nc(-c2ccccc2)oc1-c1ccccc1 | -15.5% | 
11 | CC(=O)N1c2ccc(S(=O)(=O)CCC(=O)O)cc2CC1C (stereo unspecified) | 3.83% | 
12 | CCN1CCN(c2nc3c(c(=O)[nH]c(=O)n3C)n2CCCSc2ncccn2)CC1 | 4.05% | 
13 | O=c1c2c(-c3cccs3)csc2ncn1-c1ccc(Br)cc1 |  | 0.794 µM (active)
14 | CCC(Sc1ncccc1C(=O)O)C(=O)N1CCOCC1 (stereo unspecified) | 15.3% | 
15 | CSc1ccc(S(=O)(=O)Nc2ccc3c4c(cccc24)CC3)cc1 |  | 25.1 µM (active)
16 | O=C(NCCCN1CCOCC1)c1cc2c(s1)CSC2 | -28.3% | 
17 | CCCOc1ccccc1-c1nc2n[nH]nc2c(=O)[nH]1 |  | 3.98 µM (active)
18 | NS(=O)(=O)c1cccc2c1c([N+](=O)[O-])cc1nc(O)c(O)nc12 | -10.3% | 
19 | COc1ccc(C(=O)NC(=S)NC(C)(C)C)cc1Br |  | 0.562 µM (active)
20 | Cc1ccc(SCc2ccc(C(=O)NCc3ccncc3)cc2)cc1 |  | 0.355 µM (active)
21 | CN(CC(=O)O/N=C(\N)c1ccccn1)S(=O)(=O)c1ccccc1 | -9.06% | 
22 | Cn1c(SCC(=O)c2ccc3c(c2)Cc2ccccc2-3)nnc1-c1ccccc1 |  | 6.31 µM (active)
23 | COc1ncc2nc(-c3cc(F)cc(F)c3)c(=O)n(C[C@H]3CCCO3)c2n1 |  | 3.16 µM (active)
24 | Cc1nn(-c2ccccc2)c2c1C(c1ccc(O)c(O)c1)N1C(=N2)C(Nc2ccccc2)=Nc2ccccc21 (stereo unspecified) | -3.72% | 
25 | CCNc1ncc2nc(-c3cccs3)c(=O)n(C)c2n1 |  | 1.58 µM (active)
26 | CN(Cc1ccco1)c1cc(-c2ccccc2Cl)ncn1 |  | 2.51 µM (active)

Row | SMILES | activity, negative = inhibition | AC50
27 | COC(=O)NCC(c1cccnc1)N1CCN(c2ccccc2OC)CC1 (stereo unspecified) | -22.4% | 
28 | CCS(=O)(=O)N1CCC(C(=O)NCc2cccnc2)CC1 | -1.47% | 
29 | O=C(Nc1cccnc1)c1ccc2snnc2c1 |  | 0.0631 µM (active)
30 | CSc1nc(Oc2ccc(=O)[nH]n2)nc(N(C)C)n1 | -8.98% | 
31 | c1ccc(Nc2ncnc3ccc(-c4ccc5c(c4)OCO5)cc23)cc1 |  | 0.251 µM (active)
32 | CCOc1ccc(-n2c(SCC(=O)Nc3ccccc3C)n[nH]c2=O)cc1 | -17.9% | 
33 | Cc1ccc(S(=O)(=O)N(CC(=O)N2CCN(c3ccc(F)cc3)CC2)C2CCCCC2)cc1 | 0.812% | 
34 | CC(C)CN1CCC2(CC1)CCN(C(=O)c1cc(C(F)(F)F)cc(C(F)(F)F)c1)CC2 | -4.57% | 
35 | O=c1[nH][nH]c(C(F)(F)F)c1C=Nc1ccccc1 |  | 4.47 µM (active)
36 | COc1ccc(NC(=O)N2CCCC3(CCN(S(C)(=O)=O)CC3)C2)cc1 | -8.77% | 
37 | COC(=O)c1ccc(NC(=O)Cn2nc(-c3ccncc3)nc2SCC(=O)Nc2nccs2)cc1 |  | 11.2 µM (active)
38 | C/C(=C(/CCO)SSC[C@@H]1CCCO1)N(C=O)Cc1cnc(C)nc1N | -10.8% [at 25.6 µM] | 
39 | Clc1ccc(CCNc2nc3ccccc3s2)cc1 |  | 11.2 µM (active)
40 | C=C(CC1([C@@H](NP(=O)(c2ccccc2)c2ccccc2)[C@H]2C[C@@H]2CCN(C(=O)OCC)S(=O)(=O)c2ccc(C)cc2)CC1)c1ccccc1 | -5.84% | 
41 | COc1ccc(C(=O)Oc2cc(/C=N/NS(=O)(=O)c3ccc(C)cc3)ccc2OC)cc1 | -22.7% | 
42 | Cc1ccc(NC(=O)/C(=C\c2cccc([N+](=O)[O-])c2)NC(=O)c2cccs2)cc1 | -27.3% | 
43 | O=C1C[C@H](c2ccccc2)[C@@H](c2ccc(Br)cc2)O1 | -6.17% [at 11.4 µM] | 
44 | CCOC(=O)N1CCN(C(=O)c2ccc(Cl)c(S(=O)(=O)N3CCOCC3)c2)CC1 |  | 6.31 µM (active)
45 | C[C@@H](CNC(N)=O)NC(N)=O | -12.2% [at 11.4 µM] | 
46 | COc1ccc(-n2nnnc2SCC(=O)Nc2ccccc2)cc1 |  | 6.31 µM (active)
47 | O=c1[nH]ncc2c3ccccc3n(Cc3ccccc3)c12 |  | 1 µM (active)
48 | O=C(COc1ccc2ccccc2c1Br)NNC(=O)Nc1ccccc1 |  | 5.62 µM (active)
49 | CN1CCC2(CC1)CCN(C(=O)c1ccncc1)CC2 | 0.859% | 
50 | c1ccc2c(c1)ncn2-c1ccc(-c2ccnc(-c3ccncc3)n2)cc1 |  | 0.316 µM (active)
51 | CC1(C)Oc2ccc(NC(=O)c3ccco3)cc2O1 |  | 5.01 µM (active)
